According to PubChem BioAssay AID686978 (National Center for Advancing Translational Sciences (NCATS), 2013):
Out of some 420,000 compounds screened, about 64,000 (15%) were called active. About 27% were inconclusive and are not listed. The full list was thinned out, with actives kept by preference. A number with no mark means an inactive call. Calls follow the shape of the dose curve; as a rule, active = well fitted inhibition curve with a large enough effect; inconclusive = small, poorly fitted or top-dose-only effect; inactive = flat fitted curve, though single readings scatter.

test: qHTS for Inhibitors of human tyrosyl-DNA phosphodiesterase 1 (TDP1): qHTS in cells in absence of CPT; details: DT40 Tdp1-/- hTDP1 cells, no CPT, ATP luminescence, 48 h; series mostly up to 46.2 µM; activity change, negative = growth inhibition: at the top concentration; also: nearly all actives have a fitted effect of over 55% in size
From the text: Human tyrosyl-DNA phosphodiesterase 1 (TDP1) is a novel repair gene, and we propose to use it as a new target for anticancer drug development. TDP1 is not an essential protein, but under treatment with topoisomerase I poison (camptothecin: CPT), TDP1 works as a critical factor for cell survival. To directly identify novel TDP1 inhibitors active in a cellular environment, we have knocked-out the Tdp1 gene in chicken DT40 cells (Tdp1-/-) and generated a complemented counterpart cells that contains a stable transfection of the human TDP1 gene (Tdp1-/-;hTDP1 cells). For the primary screen, Tdp1-/-;hTDP1 cells will be exposed to small molecules in the presence or absence of CPT, and their growth kinetics will be evaluated after 48 hours by measuring ATP activity. […] The hit compounds will then be evaluated in the presence or absence of CPT using Tdp1-/- cells. […] In tertiary assays, biochemical gel-based assays will be used to assess whether the hit compounds specifically target TDP1.
To this end, we have screened this cell line against the MLSMR in two primary screens. In one screen we add CPT and in the other we screen in the absence of CPT; this AID represents the screen where CPT was absent.
NIH Chemical Genomics Center [NCGC]
NIH Molecular Libraries Probe Centers Network [MLPCN]
Assay Submitter (PI): Yves Pommier, NCI
DT40-hTDP1 cells without 20 nM Camptothecin (add 20 microL of DMSO in 1 L of cell culture medium) were dispensed at 400 cells/5microL/well in tissue culture treated 1536-well white wall/solid bottom assay plates (Greiner Bio-One North America, NC, U.S.A.) using a Multidrop Combi 8 channel dispenser (Thermo Fisher, Waltham, MA, USA). 23 nL compounds and controls were transferred using the pin tool (Kalypsys, San Diego, CA, USA) to the assay plates. The assay plates were then incubated at 37 masculineC for a minimum 48 hr. Three microL of Cell Titer Glo solution was added to the plates and incubated at RT in dark for 30 min. Luminescence was read using ViewLux (Perkin Elmer) with 1 sec exposure slow speed, high gain and 2x binning.
% is scaled to controls: 0 for no effect and ±100 for the full control effect; potency is read from the fitted curve at half-maximal effect.

| SMILES | activity change, negative = growth inhibition [%] | Potency |
| --- | --- | --- |
| Fc1cccc(F)c1CN1CCN(Cc2c(F)cccc2F)CC1 | – | inactive |
| Cc1ccc(Cn2c(C)c3cnn(CC(=O)N4CCC5(CC4)OCCO5)c(=O)c3c2C)cc1 | – | 14.6 µM (active) |
| CC(=O)NCC1=C(c2ccc3ccccc3c2)C[C@@H]2CC[C@H]1N2Cc1ccco1 | – | 23.1 µM (active) |
| O=c1[nH]c(=S)[nH]c(O)c1/C=C1\C=Nc2ccccc21 | – | 9.2 µM (active) |
| CC1([N+](=O)[O-])COP(=O)(Nc2ccc(F)cc2)OC1 (centres undefined) | 0.324 | – |
| CCN(CC)CCOC(=O)c1cc2cc(COC)ccc2o1 | 2.59 | – |
| CCC1(c2ccccc2)C(=O)NC(=O)N(C)C1=O (centres undefined) | -2.29 | – |
| COc1ccc(Cn2c(O)c(/C=C3/C=CC=N3)c(=O)[nH]c2=O)cc1 | – | 16.4 µM (active) |
| CC(=NCC1CCCO1)c1c(O)n(-c2ccccc2)c(=O)[nH]c1=O (centres undefined) | -17.7 | – |
| CCc1ccccc1NC(=O)c1sc2nc3c(cc2c1N)CN(Cc1ccccc1)CC3 | – | 5.8 µM (active) |
| O=C1CC(=O)N(Cc2ccccc2)C(=O)N1CCCCCCN1C(=O)CC(=O)N(Cc2ccccc2)C1=O | 2.08 | – |
| COC(=O)C1=C(c2c(C)noc2C)C[C@@H]2CC[C@H]1N2C(=O)NCc1ccc2c(c1)OCO2 | -20.5 | – |
| Cc1ccc2c(c1)C1CN(C)CCC1N2C(=O)Cn1nnc(-c2ccccc2F)n1 (centres undefined) | -3.75 | – |
| CCN(CC)c1ccc([N+](=O)[O-])c2cccnc12 | -6.29 | – |
| CCCCC(=O)N/N=C/c1c(O)n(CC)c(=S)n(CC)c1=O | – | 10.3 µM (active) |
| CC1CC=CCC12C(=O)NC(=S)NC2=O (centres undefined) | 0.763 | – |
| COC12CC[C@@]3(C[C@@H]1C(C)(O)C(C)(C)C)[C@H]1Cc4ccc(O)c5c4[C@@]3(CCN1CC1CC1)[C@H]2O5 (some centres undefined) | – | 24.1 µM (active) |

| SMILES | activity change, negative = growth inhibition [%] | Potency |
| --- | --- | --- |
| O=C(CSC1c2ccccc2-c2ccccc21)N/N=C/c1ccccc1 | -16.6 | – |
| CN1CCN(c2cc(N3CCNCC3)ccc2[N+](=O)[O-])CC1 | – | 7.31 µM (active) |
| COc1ccc(C)cc1N(CC(=O)N1CCC(C)CC1)S(=O)(=O)c1ccc(C)cc1 | – | 13 µM (active) |
| COC(=O)C(c1ccccc1)N1CCCCCC1 (centres undefined) | -0.202 | – |
| CC1CCCCN1Cc1cccnc1 (centres undefined) | -1.31 | – |
| CN(C)c1nc(N(C)C)nc(N(C#N)CCCl)n1 | -14.3 | – |
| C[C@]12CCC3C(CC[C@H]4[C@H](O)[C@H](O)CC[C@]34C)C1CC[C@@H]2O (some centres undefined) | -15.9 | – |
| CCC1(CC(C)c2ccccc2)C(=O)NC(=O)NC1=O (centres undefined) | -14.9 | – |
| CC(=NCc1ccc2c(c1)OCO2)c1c(O)[nH]c(=O)[nH]c1=O | -20.8 | – |
| CN1CCN(Cc2ccc(OC(F)(F)F)cc2)CC1 | -2.54 | – |
| CCOP(=O)(OCC)C(NC(=O)c1ccc(C)cc1)C(Cl)(Cl)Cl (centres undefined) | -1.8 | – |
| CCC(=NCc1ccco1)c1c(O)n(Cc2ccccc2)c(=O)[nH]c1=O | -23.7 | – |
| CN1C2CC3CC1C(O3)C2O (centres undefined) | 1.96 | – |
| O=C(Cc1ccc(Cl)cc1)NCCN1CCN(C(=O)Cc2ccc(Cl)cc2)CC1 | -19.8 | – |
| CC(C)(C)[C@]1(O)C[C@@H]2OC(=O)C[C@@]23C(=O)O[C@@H]2OC(=O)[C@H](O)[C@]213 | – | inactive |
| Cn1c(O)c(C(=Nc2ccc(F)cc2)c2ccccc2)c(=O)n(C)c1=O | – | 9.2 µM (active) |
| CC[N+]1(CCOC(=O)C(O)(c2ccccc2)c2ccccc2)CCCCC1 | -6.5 | – |
